In PubChem BioAssay (Tox21):
Active and inactive are the calls of the source. The call rests on the fitted dose curve; in most records, active means well fitted curve in the direction sought with a large enough effect in the repeat runs; inconclusive means weak or mixed curves; inactive means flat fitted curve, though single readings scatter.

Experiment: qHTS assay to test for compound auto fluorescence at 590 nm (red) in HEK293 cells (AID 720679)
Settings: red autofluorescence 540/590 nm; series mostly up to 91.3 µM
Description: National Center for Advancing Translational Sciences [NCATS]
NIH Chemical Genomics Center [NCGC]
U.S. Environmental Protection Agency [EPA]
National Institutes of Environmental Health Sciences [NIEHS]
National Toxicology Program [NTP]
U.S. Food and Drug Administration [FDA]
Compound auto fluorescence often interferes with screening of the compound library against various biological targets and signaling pathways. Some of these compounds may have fluorophoric properties. Such properties may interfere with the assay outputs resulting in false positives and/or negatives. To decrease such complications and ensure the compound activities are relevant in terms of biological response, the Tox21 10K compound library was screened for auto fluorescence.
From the fluorophores used as reporter signals in our screening assays, the auto fluorescence equivalencies of compounds against three fluorophores have been evaluated: Triamterene, Fluorescein and Rose Bengal sodium for blue, green and red fluorescence, respectively. The fluorescence intensities were measured using Excitation/Emission wavelengths at 405/460nm, 485/535nm and 540/590nm for blue, green and red labels, respectively. This assay includes the red fluorescence data.
Tox21 Assay Protocol Summary:
2,000 HEK293 cells in 5 uL of culture medium containing 10% dialyzed FBS per well were dispensed into black wall/clear bottom 1536-well plates using a Multidrop Combi Dispenser (Thermo Scientific). The assay plates were incubated for 4-5 hr at 37C to allow cell attachment to the well bottom, followed by the transfer of 23 nL compound or DMSO vehicle by a pintool work station (Kalypsys, San Diego, CA). After the assay plates were incubated overnight at 37C and 5% CO2, fluorescence intensities in the assay plates were measured by an Envision (PerkinElmer, Shelton, CT) plate reader using three labels for measuring blue, green and red fluorescence at […] 460, 535 and 590nm respectively.
With `CCc1ccccc1CC` the outcome was “inactive”.
For `CC(=O)OCCOC(C)=O`, the outcome was “inactive”.
With `C=C(C)C(=O)OCC(C)C` the outcome was “inactive”.
For `CCOCC(=O)O`, the outcome was “inactive”.
For `O=C1CCCC1`, the outcome was “inactive”.
With `CN/C(=C\[N+](=O)[O-])NCCSCc1csc(CN(C)C)n1` the outcome was “inactive”.
In the case of `O=c1[nH]cnc2[nH]ncc12`, the outcome is reported as “inactive”.
For `COc1ccccc1OCC(O)CO` (stereo not given), the outcome was “inactive”.
With `C[Si]1(C)O[Si](C)(C)O[Si](C)(C)O[Si](C)(C)O1` the outcome was “inactive”.
With `CNC(=S)N(C)C` the outcome was “inactive”.
In the case of `CN(C)CCOC(=O)COc1ccc(Cl)cc1`, the outcome is reported as “inactive”.
In the case of `COCCCN`, the outcome is reported as “inactive”.
For `CC1(C)S[C@@H]2[C@H](NC(=O)COc3ccccc3)C(=O)N2[C@H]1C(=O)O`, the outcome was “inactive”.
With `CCOCCOCCOCCO` the outcome was “inactive”.
With `CCOC(=O)c1ccc(N)cc1` the outcome was “inactive”.
For `CC(=O)CC(C)(C)O`, the outcome was “inactive”.
In the case of `COc1ccc([N+](=O)[O-])cc1N`, the outcome is reported as “inactive”.
With `C=CC(C)CCCC(C)(C)O` (stereo not given) the outcome was “inactive”.
In the case of `CC(C)(Oc1ccc(CCNC(=O)c2ccc(Cl)cc2)cc1)C(=O)O`, the outcome is reported as “inactive”.
For `OCc1cccc(Oc2ccccc2)c1`, the outcome was “inactive”.
With `CN(C)c1ccc(Cc2ccc(N(C)C)cc2)cc1` the outcome was “inactive”.
In the case of `CCCCCCCC=O`, the outcome is reported as “inactive”.
With `O=C1c2ccccc2CCc2ccccc21` the outcome was “inactive”.
In the case of `CC(=O)CCC=C(C)C`, the outcome is reported as “inactive”.
For `CC(O)CC(C)(C)O` (stereo not given), the outcome was “inactive”.
In the case of `CCCCC(C=O)CC` (stereo not given), the outcome is reported as “inactive”.
In the case of `CC1(C)OC[C@@H]2O[C@@]3(C(=O)O)OC(C)(C)O[C@H]3[C@@H]2O1`, the outcome is reported as “inactive”.
In the case of `NCCN1CCNCC1`, the outcome is reported as “inactive”.
For `Brc1ccc(Br)c(Br)c1`, the outcome was “inactive”.
For `O=C(O)c1ccccc1C(=O)O`, the outcome was “inactive”.
In the case of `CC(=O)OCc1ccccc1`, the outcome is reported as “inactive”.
With `C=CCc1ccc(OC)c(OC)c1` the outcome was “inactive”.
In the case of `CCNC(=S)NCC`, the outcome is reported as “inactive”.
In the case of `COc1cc(OC)c(C(=O)CCCN2CCCC2)c(OC)c1`, the outcome is reported as “inactive”.
In the case of `Nc1ccc(Cl)c(N)c1`, the outcome is reported as “inactive”.
In the case of `O=C(O)Cn1c(=O)n(Cc2ccc(Br)cc2F)c(=O)c2ccc(Cl)cc21`, the outcome is reported as “inactive”.
In the case of `CSc1ccc(Cl)cc1`, the outcome is reported as “inactive”.
With `CN(C)c1ccc(O)c2c1C[C@H]1C[C@H]3[C@H](N(C)C)C(=O)C(C(N)=O)=C(O)[C@@]3(O)C(=O)C1=C2O` the outcome was “inactive”.
In the case of `CCCCCCCCCCCCCCCCO`, the outcome is reported as “inactive”.
In the case of `CC(C)=CCl`, the outcome is reported as “inactive”.
